An excerpt weighted towards active compounds, which were near 1.2% of everything screened.
GC-B act: human GC-B receptor activators, primary screen, HEK293 GC-B cells, cGMP TR-FRET, EC30 CNP | Atrial natriuretic peptide receptor 2 (Homo sapiens), P20594 | 0% at EC30 CNP, 100% saturating CNP | activation, % at 10 µM | 0.11% of 370,000 active | AID 1920062, 2024;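 active means activation at 10 µM reaching about 35% in either raw or pattern-adjusted values, limit read from the data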
TLR9-MyD88 block: inhibitors of TLR9-MyD88 association in cells, primary screen, cell-based, CHO, BLA complementation, fluorescence; 0.21% of 340,000 active; inhibition, % at 4.98 µM; Toll-like receptor 9 (Homo sapiens) + Myeloid differentiation primary response protein …; CCF4 FRET ratio;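 active means inhibition above the mean over all tested compounds plus 3 SD, cut at about 21% in these data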;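 further: 0% = DMSO only wells and 100% = clavulanate BLA inhibitor control wells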
Target sequence (Q99836 whole entry, looked up): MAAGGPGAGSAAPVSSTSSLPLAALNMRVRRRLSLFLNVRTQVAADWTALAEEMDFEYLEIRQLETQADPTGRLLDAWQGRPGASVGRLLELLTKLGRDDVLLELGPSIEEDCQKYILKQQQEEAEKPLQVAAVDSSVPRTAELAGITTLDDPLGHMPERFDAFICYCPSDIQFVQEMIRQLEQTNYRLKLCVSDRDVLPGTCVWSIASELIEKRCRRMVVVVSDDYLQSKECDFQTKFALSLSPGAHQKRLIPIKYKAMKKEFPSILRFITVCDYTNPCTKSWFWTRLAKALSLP
Target sequence (Q9NR96 whole entry, looked up): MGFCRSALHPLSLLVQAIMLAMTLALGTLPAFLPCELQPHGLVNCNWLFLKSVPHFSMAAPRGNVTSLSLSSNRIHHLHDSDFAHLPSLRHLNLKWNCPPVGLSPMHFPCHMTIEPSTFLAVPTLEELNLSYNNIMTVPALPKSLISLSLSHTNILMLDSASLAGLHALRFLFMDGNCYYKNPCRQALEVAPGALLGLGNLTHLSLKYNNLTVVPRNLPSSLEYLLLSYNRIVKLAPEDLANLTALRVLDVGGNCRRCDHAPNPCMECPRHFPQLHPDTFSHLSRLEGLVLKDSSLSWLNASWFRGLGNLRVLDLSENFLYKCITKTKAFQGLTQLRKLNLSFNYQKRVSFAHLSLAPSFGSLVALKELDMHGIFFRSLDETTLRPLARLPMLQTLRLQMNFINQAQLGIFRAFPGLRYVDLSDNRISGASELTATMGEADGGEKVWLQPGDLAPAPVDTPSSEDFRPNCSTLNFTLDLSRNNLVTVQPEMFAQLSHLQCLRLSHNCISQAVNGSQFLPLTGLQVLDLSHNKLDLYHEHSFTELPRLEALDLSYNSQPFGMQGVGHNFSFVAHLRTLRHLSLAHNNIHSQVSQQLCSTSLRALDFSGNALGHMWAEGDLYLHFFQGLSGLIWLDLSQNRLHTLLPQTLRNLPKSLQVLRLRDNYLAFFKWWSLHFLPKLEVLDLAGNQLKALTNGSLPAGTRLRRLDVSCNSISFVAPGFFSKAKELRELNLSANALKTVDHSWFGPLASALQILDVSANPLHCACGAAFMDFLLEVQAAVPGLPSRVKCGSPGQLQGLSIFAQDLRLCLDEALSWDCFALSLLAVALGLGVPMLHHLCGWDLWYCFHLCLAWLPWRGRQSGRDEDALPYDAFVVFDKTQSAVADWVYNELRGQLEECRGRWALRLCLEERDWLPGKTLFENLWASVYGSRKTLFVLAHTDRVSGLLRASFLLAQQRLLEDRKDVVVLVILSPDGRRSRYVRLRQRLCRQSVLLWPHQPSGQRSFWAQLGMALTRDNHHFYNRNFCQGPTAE
Neddylation inh: inhibitors of cullin neddylation, primary screen, biochemical, TR-FRET, uHTS, NAE and Ubc12. NEDD8-conjugating enzyme Ubc12 (Homo sapiens) + NEDD8-activating enzyme E1 regulatory …. 0.58% of 360,000 active. inhibition, % at 25 µM; in the data active means inhibition above about 36%
NPR1 activator: GC-A stimulated cGMP production enhancers – HEK293 GC-A cells, cGMP TR-FRET, EC30 ANP, primary screen; 0% at EC30 ANP, 100% saturating ANP; activation, % at 10 µM; 0.14% of 370,000 active; AID 1671463, 2021; in the data active means activation above about 40%
NOD2-RIPK2 inh: NOD2-RIPK2 binding disruptors in cells, primary screen, fluorescence, CHO cells, BLA complementation | Receptor-interacting serine/threonine-protein kinase 2 (Homo sapiens), O43353 | CCF4 ratio | inhibition, % at 4.98 µM | 0.38% of 360,000 active; in the data active means inhibition above about 21%;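 further: 0% = vehicle only and 100% = reference blocker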
TLR4 MyD88 comp: inhibitors of TLR4-MyD88 association in cells, primary screen, cell-based, HeLa CL3-4, BLA complementation, FRET ratio | HeLa CL3-4 TLR4/MyD88 BLA complementation | Toll-like receptor 4 (Homo sapiens) + Myeloid differentiation primary response protein … | AID 861, 2007 | inhibition, % at 8.4 µM | 0.18% of 200,000 active; in the data active means inhibition above about 25%;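 further: 0% = vehicle and 100% = reference inhibitor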
TLR9-MyD88 cf: TLR9-MyD88 association inhibitors, retest, confirmation, cell-based, CHO, BLA complementation, fluorescence, triplicate; CCF4 FRET ratio; shares compounds with TLR9-MyD88 block; 51% of 680 active; AID 540250, 2011; inhibition, % at 4.98 µM;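 active means mean inhibition across three repeats above about 21% taken from the earlier screen, limit read from the data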;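 further: blue over green emission ratio reports constitutive TLR9 MyD88 association via BLA complementation; 0% = DMSO vehicle wells and 100% = clavulanate BLA inhibitor wells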
BLA counter-1: beta-lactamase reporter inhibitors in CHO cells, artefact control for TLR9-MyD88 binding inhibitor project, cell-based, fluorescence | shares compounds with TLR9-MyD88 block | CHO-BLA cells, CCF4 FRET ratio, BLA reporter | inhibition, % at 4.98 µM | 7% of 680 active | AID 540251, 2011;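 active means mean inhibition above a 50% cutoff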;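 further: counterscreen of TLR9-MyD88 hits on CMV-driven BLA in CHO-K1 cells; 0% = DMSO alone and 100% = clavulanate blocking BLA; higher means less blue over green ratio so more BLA blockade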
TLR9 CHO tox: CHO cell viability loss – luminescence, single concentration, cytotoxicity control for TLR9-MyD88 binding inhibitor project | shares compounds with TLR9-MyD88 block | TLR9-MyD88 CHO cells cytotoxicity | inhibition, % at 4.98 µM | 39% of 680 active; in the data active means inhibition above about 11%
NOD2 RIPK2 conf: NOD2-RIPK2 binding disruptors, retest, confirmation, fluorescence, CHO cells, BLA complementation, triplicate; 70% of 1,200 active; inhibition, % at 4.98 µM; CCF4 FRET; shares compounds with NOD2-RIPK2 inh;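 active means mean inhibition across replicates above a set limit taken from the earlier primary screen, cut at about 21% in these data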;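 further: 0% = DMSO-only wells and the high end = clavulanate BLA-blocked wells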
BLA counter-2: counter-screen for NOD2-RIPK2 interaction inhibitors: BLA reporter; shares compounds with NOD2-RIPK2 inh; inhibition, % at 4.98 µM; 57% of 1,200 active; AID 624371; CHO BLA reporter, CCF4 FRET ratio, counterscreen;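 active means mean inhibition above the low-control mean inhibition plus three low-control SD, cut at about 11% in these data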;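 further: 0% = DMSO only wells and 100% = clavulanate high control wells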
The depositor's hits bear a star; / = no result shown.

SMILES	GC-B act	TLR9-MyD88 block	Neddylation inh	NPR1 activator	NOD2-RIPK2 inh	TLR4 MyD88 comp	TLR9-MyD88 cf	BLA counter-1	TLR9 CHO tox	NOD2 RIPK2 conf	BLA counter-2
COc1ccc(-c2nn(-c3ccccc3)cc2CNCc2cccnc2)c(F)c1	4.5	-0.7	6.0	0.5	-2.7	-7.5	/	/	/	/	/
O=C1C=CC(=O)N1CCNc1ncc(C(F)(F)F)cc1Cl	-19.8	27.9*	-5.2	-42.1	47.2*	8.6	31.6*	10.7	99.5*	85.9*	23.5*
Cc1[nH]c2ccccc2c1/C=N/NC(=O)c1cccc([N+](=O)[O-])c1	-2.5	/	-33.6	0.7	-4.9	-8.0	/	/	/	/	/
CN=c1scc(-c2cccs2)n1/N=C/c1ccccc1O	9.9	26.2*	19.8	14.1	6.5	-5.2	7.7	5.8	9.3	/	/
O=C(OCn1ncc(Br)c(Br)c1=O)c1c(F)cccc1F	/	/	/	/	/	18.4	/	/	/	/	/
CC(C)N1CCCCC(NC(=O)c2cccc(C(F)(F)F)c2)C1=O (configuration not stated)	-2.1	/	/	1.4	/	/	/	/	/	/	/
Nc1ccc2nc3c(=O)n(C4CCCCC4)c(=O)[nH]c3nc2c1	-2.9	35.4*	-64.2	14.9	40.9*	/	17.8	22.6	1.1	59.2*	66.1*
O=[N+]([O-])c1c(Nc2ccccc2O)cc(Cl)c2nonc12	42.4*	32.6*	-16.2	39.6	83.3*	/	56.2*	-5.8	99.7*	96.9*	-8.4
CN(C)c1ccc(/C=C/c2ccc3ccccc3n2)cc1	/	27.7*	/	/	45.8*	/	38.4*	52.9*	53.1*	58.4*	71.2*
O=Nc1c(O)n(Cc2cccc(Cl)c2)c2ccccc12	/	26.5*	-27.8	/	20.1	3.9	18.0	15.8	14.4*	/	/
Cc1ccc(C)c(NC(=O)C2CCCN2S(=O)(=O)c2cccc3cccnc23)c1 (configuration not stated)	-4.2	/	/	2.4	/	/	/	/	/	/	/
CC(C)c1nnc(NC(=O)c2nc(S(=O)(=O)Cc3ccccc3)ncc2Cl)s1	-0.1	21.7*	9.7	8.1	26.5*	/	20.1	19.3	29.0*	37.0*	23.7*
CC(C)CNC(=O)COC(=O)c1c2c(nc3ccccc13)/C(=C\c1cccs1)CC2	-1.3	30.0*	/	9.9	47.4*	/	46.0*	54.5*	12.0*	70.0*	77.4*
CCCNC(=O)c1onc(CS(=O)(=O)c2cccc(OC)c2)c1C(=O)NCCC	-3.7	-11.6	-19.6	0.3	-0.7	/	/	/	/	/	/
COc1cc(/C=C/C(=O)c2ccc3c(c2)OCO3)cc(Cl)c1O	0.0	21.9*	8.9	-1.9	11.1	/	15.8	19.6	3.2	/	/
O=[N+]([O-])c1c(NCCCO)cc(Sc2ccc(Cl)cc2)c2nonc12	-4.2	9.0	-5.1	12.5	8.1	0.4	/	/	/	/	/
CC(=NNc1nc2ccccc2o1)c1ncccn1	-3.8	26.1*	-14.0	-16.2	26.6*	/	20.0	10.4	98.8*	33.8*	30.2*
CCOC(=O)c1ccc(NC(=O)c2nc(S(=O)(=O)Cc3ccccc3)ncc2Cl)cc1	-10.5	41.6*	3.1	-9.9	55.0*	/	30.4*	22.7	99.2*	86.9*	49.7*
CN(Cc1ccccc1)C(=O)OCc1cn(Cc2cccc(Cl)c2)nn1	7.8	/	/	1.2	/	/	/	/	/	/	/
CCOC(=O)C1=C(CSc2nc(-c3ccccc3)ccc2C#N)OC(N)=C(C#N)C1c1ccccc1 (configuration not stated)	-7.2	31.7*	29.1	-4.5	35.6*	18.8	6.5	6.4	19.9*	25.0*	24.9*
CCCN(CCC)CCCNC(=O)c1cc2c(=O)n(C)c3ccccc3c2n1C	-1.5	-5.4	30.0	3.1	-0.4	2.6	/	/	/	/	/
N#CC1=C(N)Oc2cc(O)c(Cl)cc2C1c1ccccc1F (configuration not stated)	3.9	22.4*	/	7.3	1.3	/	2.0	4.8	-1.9	/	/
COC(=O)[C@H]1C[C@@]2(N3CCCC3)c3ccccc3N[C@H]2N1S(=O)(=O)c1ccc([N+](=O)[O-])cc1	-3.0	/	/	-3.5	/	/	/	/	/	/	/
CC(=O)/C(=N\Nc1ccccc1)Sc1cccc2cccnc12	-4.4	1.6	-13.5	-0.6	7.8	-12.1	/	/	/	/	/
Cc1nnc(N2C(=O)c3cccc4c([N+](=O)[O-])ccc(c34)C2=O)s1	4.7	79.9*	33.2	22.6	91.1*	/	66.9*	84.3*	58.5*	92.5*	87.2*
Cc1noc(C)c1S(=O)(=O)N(C)C[C@H]1OCc2cn(nn2)CCCC(=O)N([C@H](C)CO)C[C@@H]1C	-8.9	-1.0	-11.0	0.6	0.9	/	/	/	/	/	/
Cc1ccc(NC(=O)c2nc(S(=O)(=O)Cc3ccccc3C)ncc2Cl)cc1C	21.7	40.7*	0.1	36.6	97.0*	/	35.0*	12.8	82.7*	85.6*	33.4*
CCCNC(=O)c1nnsc1S(=O)(=O)c1ccc(Cl)cc1	28.0	35.0*	-3.5	19.9	84.5*	17.9	36.5*	8.7	99.0*	85.1*	23.1*
CC(=O)OCCNc1cc(Sc2nc3ccccc3[nH]2)c2nonc2c1[N+](=O)[O-]	19.9	56.0*	-1.2	35.9	89.0*	8.6	60.2*	3.4	98.9*	89.8*	37.9*

Assay outcomes (PubChem BioAssay)
